The panel holds about 83,000 compounds, 20% with a hit somewhere; the sample as a whole holds those more often.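 In brief: 96-well plates, 48 h treatment, single concentration, percent growth endpoint.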 A number with no mark means an inactive call. The source made the active and inactive calls. Rule for the calls: active = growth percent below 10; inactive = the rest.
Tests used:
Assay in all cases: NCI-60 one-dose screen, 48 h (100 = growth as untreated, 0 = no growth, -100 = all killed)
Settings in all cases: 10 µM unless noted
RPMI-8226 leukemia = tested on: RPMI-8226 leukemia
OVCAR-8 ovarian = tested on: OVCAR-8 ovarian
OVCAR-5 ovarian = tested on: OVCAR-5 ovarian
OVCAR-4 ovarian = tested on: OVCAR-4 ovarian
SK-OV-3 ovarian = tested on: SK-OV-3 ovarian
OVCAR-3 ovarian = tested on: OVCAR-3 ovarian
HS 578T breast = tested on: HS 578T breast
NCI/ADR-RES ovarian = tested on: NCI/ADR-RES ovarian
T-47D breast = tested on: T-47D breast
BT-549 breast = tested on: BT-549 breast
MDA-MB-435 melanoma = tested on: MDA-MB-435 melanoma
SW-620 colon = tested on: SW-620 colon
MCF7 breast = tested on: MCF7 breast
HCT-116 colon = tested on: HCT-116 colon
HCC-2998 colon = tested on: HCC-2998 colon
KM12 colon = tested on: KM12 colon
IGROV1 ovarian = tested on: IGROV1 ovarian

| Compound | growth (RPMI-8226 leukemia) | growth (OVCAR-8 ovarian) [%] | growth (OVCAR-5 ovarian) [%] | growth (OVCAR-4 ovarian) [%] | growth (SK-OV-3 ovarian) | growth (OVCAR-3 ovarian) | growth (HS 578T breast) [%] | growth (NCI/ADR-RES ovarian) [%] | growth (T-47D breast) | growth (BT-549 breast) | growth (MDA-MB-435 melanoma) [%] | growth (SW-620 colon) [%] | growth (MCF7 breast) | growth (HCT-116 colon) [%] | growth (HCC-2998 colon) [%] | growth (KM12 colon) | growth (IGROV1 ovarian) |
| --- | --- | --- | --- | --- | --- | --- | --- | --- | --- | --- | --- | --- | --- | --- | --- | --- | --- |
| C[C@@H]1CCC2=C(CCC[C@]2(C)C(=O)O)[C@@]1(C)CCc1ccoc1 | 92.9% | 94.2 | 112 | 109 | 99.1% | 101% | 88 | 98.7 | 94.9% | 117% | 107 | 98.8 | 96.7% | 96 | 87.6 | 97.7% |  |
| COc1ncc(-c2ccc3ncnc(Nc4cccc(Cl)c4)c3c2)cc1NS(C)(=O)=O | 22.8% | 45.5 |  | 70.7 | -11.2% (active) | 26.9% |  | 51 | -6.68% (active) | 25.3% | 41.9 | 50.2 | 7.7% (active) | 47 | 56.8 | 55.3% | -45.5% (active) |
| Cc1cc2cc3cc(C)c(N(C)C)cc3[n+](C)c2cc1N(C)C | 4.78% (active) | 23.4 |  | 38.5 | 20.2% | -7.45% (active) | 33.1 | 78.4 | 16.4% | -28.7% (active) | 35.3 | 14.6 | 14% | 12.6 | 25.6 | 3.5% (active) | -3.39% (active) |

— PubChem BioAssay (NCI)
